# Measured values from PubChem BioAssay (Tox21).
# Where “and” joins values, the source holds several entries; their conditions need not be identical. Equal entries are not always repeated. Results filed as inconclusive are left out. A number with no mark means an inactive call. Calls of active or inactive are those of the source. Calls come from the whole dose curve; as a rule, active = well fitted cell-killing curve with a large enough effect in the repeat runs; inconclusive = weak or mixed curves, or effect the other way; inactive = flat fitted curve, though single readings scatter.
# Assay: qHTS RealTime-Glo MT Cell Viability Assay in HEK293 cells - 40 hour (AID 1224874); note: nearly all actives have a fitted effect of over 50% in size
# Conditions: RealTime-Glo luminescence; max response: active compounds read low
# Text: U.S. Tox21 Program National Center for Advancing Translational Sciences [NCATS] NIH Chemical Genomics Center [NCGC] U.S. Environmental Protection Agency [EPA] National Institutes of Environmental Health Sciences [NIEHS] National Toxicology Program [NTP] U.S. Food and Drug Administration [FDA] Tox21 Assay Overview: Measure of cell viability is critical in the cell-base assay. Analysis of cell viability is necessary for the characterization of cell responses to cytotoxic drugs and environmental stress. A RealTime-Glo MT Cell Viability Assay to monitor cell viability in real time of continues cell culture during 40 hours of compound treatment was used to screen Tox21 10K library compounds in Hek293 cells. The RealTime-Glo MT Cell Viability Assay is a nonlytic, homogeneous, bioluminescent method to measure cell viability in real time using a simple, plate-based method. The assay involves adding NanoLuc luciferase and a cell-permeant prosubstrate to cells in culture. Viable cells reduce the proprietary prosubstrate to generate a substrate for NanoLuc luciferase. This substrate diffuses from cells into the surrounding culture medium, where it is rapidly used by the NanoLuc Enzyme to produce a luminescent signal. The signal correlates with the number of viable cells, making the assay well suited for cytotoxicity studies.
# Tox21 Assay Protocol Summary: The mixture of Hek293 cell suspension and reagents were dispensed at 600cells/6 ul/well in 1536-well tissue culture treated black solid bottom plates using a Multidrop dispenser. After the assay plates were incubated at a 37 C/5% CO2 incubator for 5 hours, 23 nL of compounds dissolved in DMSO, positive and negative controls was transferred to the assay plate by a pintool work station. The plates were incubated at 37 C for 40 hours. The luminescence intensity were measured at 0h, 8h, 16h, 24h, 32h and 40h time points using ViewLux plate reader during compound treatment.
# % is set by controls: 0 for no effect and ±100 for the full control effect; potency is the fitted concentration of half-maximal effect.
SMILES,max response [%],Potency
CCN(CC)CCSC(=O)C(c1ccccc1)c1ccccc1,-12.3,–
CCCCN(C)C,1.09,–
N[C@@H](CSSC[C@H](N)C(=O)O)C(=O)O,2.95,–
O=C(c1ccccc1)c1cc(Cl)ccc1O,-24.1,–
CC(=O)OC1CCCCC1,-7.58,–
CCC(=O)OCCc1ccccc1,14,–
S=C(SSSSSSC(=S)N1CCCCC1)N1CCCCC1,–,0.192 µM (active)
NC(=O)c1ccccc1N,-1.93,–
SCCCCCCCCS,9.16,–
CCc1ccc(O)c(C(C)(C)C)c1,-13.3,–
CNCC[C@H](Oc1cccc2ccccc12)c1cccs1,–,23.9 µM (active)
Cn1cnc2ncnc(N)c21,11.2,–
CN(C)c1ccc(N=Nc2ccccc2C(=O)O)cc1,2,–
CC(NCCC(c1ccccc1)c1ccccc1)c1ccccc1 (stereo not given),–,16.9 µM (active)
CN(C)CCCN1c2ccccc2Sc2ccc(C(F)(F)F)cc21,–,23.9 µM (active)
Cc1cc(=O)[nH]c(=O)[nH]1,-0.154,–
C[C@H]1O[C@@H](O[C@H]2[C@@H](O)C[C@H](O[C@H]3[C@@H](O)C[C@H](O[C@H]4CC[C@@]5(C)[C@H](CC[C@@H]6[C@@H]5C[C@@H](O)[C@]5(C)[C@@H](C7=CC(=O)OC7)CC[C@]65O)C4)O[C@@H]3C)O[C@@H]2C)C[C@H](O)[C@@H]1O,–,61.7 nM (active) and 54.3 nM (active)
CC1CCCNC1 (stereo not given),-11.1,–
CCC(C)c1ccccc1 (stereo not given),6.63,–
OCCC(O)CO (stereo not given),15.6,–

SMILES,max response [%],Potency
C[C@]12CC[C@H]3C(=CCc4cc(O)ccc43)[C@@H]1CCC2=O,–,43.6 µM (active)
CC(C)=CCCC(C)CCOC(=O)C(C)C (stereo not given),12.8,–
C[Si](C)O[Si](C)C,-8.35,–
CCN1CCN(c2cc(-c3ccc(F)cc3)c3c(n2)CCCCCC3)CC1,-18.7,–
O=C=NCc1cccc(CN=C=O)c1,3.93,–
O=CC1CC1,12,–
CC(C)N=C(N)/N=C(\N)Nc1ccc(Cl)cc1,–,26.8 µM (active)
CCNc1nc(NC(C)CC)nc(OC)n1 (stereo not given),-18.1,–
COc1ccccc1OCCNCC(O)COc1cccc2[nH]c3ccccc3c12 (stereo not given),–,10.7 µM (active)
Cc1cc(Nc2ccc(O)cc2)ccc1N,–,19.4 µM (active)
CC(C)c1ccccc1N,0.54,–
Brc1ccccn1,-0.513,–
C=CC(C)C#N (stereo not given),11.1,–
CCCCCCCCCCc1ccccc1,-5.33,–
CCOC(=O)[C@@](C)(N)Cc1ccc(O)c(O)c1,0.793,–
COc1cccc(O)c1,11.4,–
O=C(Oc1ccccc1)c1cccc(C(=O)Oc2ccccc2)c1,5.48,–
O=C(O)CCCCCCC(=O)O,12.4,–
CCC1(c2cnc[nH]2)Cc2ccccc2C1,-4.11,–
CO[C@H]1C=CO[C@@]2(C)Oc3c(C)c(O)c4c(O)c(cc(O)c4c3C2=O)NC(=O)/C(C)=C\C=C/[C@H](C)[C@H](O)[C@@H](C)[C@@H](O)[C@@H](C)[C@H](OC(C)=O)[C@@H]1C,-22.2,–
